From PubChem BioAssay (NCI)
Several values for one entry are separate records, joined by “and”; a condition that tells them apart may be missing. Equal values may be shown once. This is part of a sample that, as a whole, favours compounds with a hit. Of some 79,000 tested, about 15% had one in any assay. The source holds several records for some structures; these can differ, active in one and inactive in another. Activity calls are given as the source filed them. Cut-off read from the data, not from the text of the source: active = growth inhibition above about 70%; inactive = the rest.

Key:
[1] = NCI Yeast Anticancer Drug Screen. Data for the wt1 strain (AID 149);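 note: 0% = growth of vehicle-treated wt1 cultures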; details: S. cerevisiae wt1 strain (SPY 50644) growth inhibition, stronger effect = higher value
Procedure, shortened: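 wt1 yeast, compound-treated; % growth inhibition vs vehicle control.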

[2] = NCI Yeast Anticancer Drug Screen. Data for the rad50EPP+ strain (AID 151);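 note: 0% = growth of vehicle-treated control cultures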; details: S. cerevisiae rad50 mutant strain, stronger effect = higher value
Procedure, shortened: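 Yeast strain carrying rad50 alteration (rad50EPP+) exposed to compounds; growth inhibition measured relative to vehicle-treated controls.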

[3] = NCI Yeast Anticancer Drug Screen. Data for the rad50 strain (AID 155);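 note: 0% = growth of vehicle-only cultures of the same strain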; details: S. cerevisiae rad50 strain growth inhibition, stronger effect = higher value
Procedure, shortened: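 Genetically altered yeast (DNA repair pathway); compound treatment; growth inhibition vs vehicle ctrl.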

[4] = NCI Yeast Anticancer Drug Screen. Data for the mec2-1 strain (AID 157); details: S. cerevisiae mec2-1 strain, stronger effect = higher value
Procedure, shortened: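 mec2-1 yeast strain, carrying an alteration in DNA damage repair or cell cycle control, was exposed to compounds; growth inhibition was measured relative to vehicle-treated controls.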

[5] = NCI Yeast Anticancer Drug Screen. Data for the rad14 strain (AID 159);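 note: 0% = growth of vehicle-treated control cultures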; details: S. cerevisiae rad14 strain growth inhibition, stronger effect = higher value
Procedure, shortened: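 Test compounds were applied to a repair-deficient yeast strain. Its growth was then compared with that of cultures given vehicle alone, and inhibition was expressed relative to those controls.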

[6] = NCI Yeast Anticancer Drug Screen. Data for the sgs1 mgt1 strain (AID 161);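 note: 0% = growth of cultures given vehicle only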; details: S. cerevisiae sgs1 mgt1 strain, stronger effect = higher value
Procedure, shortened: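 Compounds are added to genetically altered yeast, and growth is compared with cultures given vehicle alone to give percent inhibition.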

[7] = NCI Yeast Anticancer Drug Screen. Data for the CLN2oe strain (AID 163);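 note: 0% = growth of vehicle-only control cultures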; details: S. cerevisiae CLN2oe strain, stronger effect = higher value
Procedure, shortened: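 Yeast cells carrying a defined cell-cycle control alteration were exposed to test compounds. Growth inhibition was scored against vehicle-treated control cultures.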

[8] = NCI Yeast Anticancer Drug Screen. Data for the cln2 rad14 strain (AID 165);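 note: 0% = growth equal to vehicle treated cultures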; details: S. cerevisiae cln2 rad14 strain, stronger effect = higher value
Procedure, shortened: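 Yeast carrying cln2 and rad14 alterations (cell cycle control and DNA damage repair) were exposed to compounds. Growth inhibition was measured against vehicle-treated controls.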

[9] = NCI Yeast Anticancer Drug Screen. Data for the bub3 strain (AID 167); details: S. cerevisiae bub3 mutant strain, stronger effect = higher value
Procedure, shortened: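 Yeast carrying a defined mutation is treated with each compound, and growth is compared with that of vehicle-exposed cells to give inhibition.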

[10] = NCI Yeast Anticancer Drug Screen. Data for the mlh1 strain (AID 171);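 note: 0% = growth of vehicle-treated control cultures of the same strain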; details: S. cerevisiae mlh1 strain growth inhibition, stronger effect = higher value
Procedure, shortened: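 Yeast carrying a defined genetic alteration in DNA damage repair or cell cycle control were exposed to test compounds. Growth inhibition was measured relative to vehicle-treated controls.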

[11] = NCI Yeast Anticancer Drug Screen. Data for the sgs1 strain (AID 173);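 note: 0% = growth of vehicle-only control cultures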; details: S. cerevisiae sgs1 mutant, stronger effect = higher value
Procedure, shortened: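 Yeast mutant strains carrying defined defects in DNA damage repair or cell cycle control were exposed to test compounds. Growth inhibition was scored against vehicle-treated controls.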

[12] = NCI Yeast Anticancer Drug Screen. Data for the mlh1 rad18 strain (AID 175); details: S. cerevisiae mlh1 rad18 strain growth inhibition, stronger effect = higher value
Procedure, shortened: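 Growth inhibition of the yeast strain was measured after compound exposure and expressed relative to vehicle-treated controls. The strain carries defined defects in DNA damage repair.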

[13] = NCI Yeast Anticancer Drug Screen. Data for the rad18 strain (AID 177); details: S. cerevisiae rad18 mutant growth inhibition, stronger effect = higher value
Procedure, shortened: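 Yeast carrying a defined DNA damage repair alteration were exposed to compounds. Growth inhibition was expressed relative to vehicle-treated controls.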

[14] = NCI Yeast Anticancer Drug Screen. Data for the wt2 strain (AID 169);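 note: 0% = growth of vehicle-treated yeast cultures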; details: S. cerevisiae wt2 strain growth inhibition, stronger effect = higher value
Procedure, shortened: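 Yeast cells were exposed to test compounds, and growth inhibition was measured relative to vehicle-treated controls.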

[15] = at 5.0 µM (retest, dose inferred, filed as 0.5)
[16] = at 50.0 µM (retest, dose inferred, filed as 5.0)

Measured: growth inhibition

CN(C)c1ccc(C(c2ccc(Cl)cc2)c2ccc(N(C)C)cc2)cc1
-52% (inactive) and 97% (active): [8]; [15]
inactive: [1]; at 1.2 µM 0% | [1]; at 3.7 µM 53% | [1]; at 11.0 µM 28% | [2]; at 1.2 µM 3% | [2]; at 3.7 µM 10% | [2]; at 11.0 µM 6% | [2]; at 33.0 µM -2% | [2]; at 100.0 µM 14% | [3]; at 1.2 µM 64% | [4]; at 1.2 µM 31% | [7]; at 1.2 µM -14% | [7]; at 3.7 µM 26% | [7]; at 11.0 µM 26% | [10]; at 1.2 µM 9% | [11]; at 1.2 µM 24%
active: [1]; at 33.0 µM 73% | [1]; at 100.0 µM 86% | [3]; at 3.7 µM 97% | [3]; [15] 91% and 98% | [3]; at 11.0 µM 96% | [3]; at 33.0 µM 89% | [3]; [16] 94% and 99% | [3]; at 50.0 µM 95.7% and 94.5% | [3]; at 100.0 µM 79% | [4]; at 3.7 µM 98% | [4]; [15] 90% and 99% | [4]; at 11.0 µM 97% | [4]; at 33.0 µM 93% | [4]; [16] 93% and 100% | [4]; at 50.0 µM 95% and 94.3% | [4]; at 100.0 µM 86% | [5]; at 1.2 µM 82% | [5]; at 3.7 µM 98% | [5]; at 11.0 µM 98% | [5]; at 33.0 µM 94% | [5]; at 100.0 µM 84% | [6]; [15] 98% | [6]; [16] 94% and 99% | [6]; at 50.0 µM 94.1% and 95.3% | [7]; at 33.0 µM 87% | [7]; at 100.0 µM 78% | [8]; [16] 74% and 99% | [8]; at 50.0 µM 77.9% and 89.7% | [9]; at 1.2 µM 80% | [9]; at 3.7 µM 98% | [9]; [15] 93% and 99% | [9]; at 11.0 µM 97% | [9]; at 33.0 µM 93% | [9]; [16] 91% and 99% | [9]; at 50.0 µM 94.4% and 91.3% | [9]; at 100.0 µM 80% | [10]; at 3.7 µM 87% | [10]; at 11.0 µM 73% | [10]; at 33.0 µM 92% | [10]; at 100.0 µM 86% | [11]; at 3.7 µM 91% | [11]; at 11.0 µM 83% | [11]; at 33.0 µM 93% | [11]; at 100.0 µM 85% | [12]; [15] 96% and 98% | [12]; [16] 90% and 99% | [12]; at 50.0 µM 93.4% and 92.8% | [13]; at 1.2 µM 94% | [13]; at 3.7 µM 98% | [13]; at 11.0 µM 97% | [13]; at 33.0 µM 90% | [13]; at 100.0 µM 83%

O=C1c2ccc(O)cc2C(=O)c2c(O)ccc(O)c21
inactive: [1]; at 1.2 µM 4% | [1]; at 3.7 µM 17% | [2]; at 1.2 µM 25% | [2]; at 3.7 µM 64% | [3]; at 1.2 µM 16% | [3]; at 3.7 µM 35% | [3]; [15] 53% | [4]; at 1.2 µM 9% | [4]; at 3.7 µM 28% | [4]; [15] 45% | [4]; at 50.0 µM 49.1% | [5]; at 1.2 µM 10% | [5]; at 3.7 µM 27% | [6]; [15] 50% | [7]; at 1.2 µM 7% | [7]; at 3.7 µM 21% | [8]; [15] 32% | [8]; at 50.0 µM 51% | [9]; at 1.2 µM -2% | [9]; at 3.7 µM 0% | [9]; [15] 18% | [9]; at 11.0 µM 62% | [9]; at 50.0 µM 29% | [14]; at 1.2 µM 1% | [14]; at 3.7 µM 19% | [10]; at 1.2 µM 4% | [10]; at 3.7 µM 20% | [11]; at 1.2 µM 3% | [11]; at 3.7 µM 19% | [12]; [15] 48% | [12]; at 50.0 µM 68.7% | [13]; at 1.2 µM 6% | [13]; at 3.7 µM 17%
active: [1]; at 11.0 µM 94% | [1]; at 33.0 µM 97% | [1]; at 100.0 µM 93% | [2]; at 11.0 µM 93% | [2]; at 33.0 µM 93% | [2]; at 100.0 µM 88% | [3]; at 11.0 µM 87% | [3]; at 33.0 µM 95% | [3]; [16] 90% | [3]; at 50.0 µM 71.2% | [3]; at 100.0 µM 89% | [4]; at 11.0 µM 87% | [4]; at 33.0 µM 95% | [4]; [16] 93% | [4]; at 100.0 µM 89% | [5]; at 11.0 µM 93% | [5]; at 33.0 µM 95% | [5]; at 100.0 µM 91% | [6]; [16] 90% | [6]; at 50.0 µM 77.2% | [7]; at 11.0 µM 92% | [7]; at 33.0 µM 94% | [7]; at 100.0 µM 91% | [8]; [16] 88% | [9]; at 33.0 µM 91% | [9]; [16] 92% | [9]; at 100.0 µM 88% | [14]; at 11.0 µM 92% | [14]; at 33.0 µM 96% | [14]; at 100.0 µM 90% | [10]; at 11.0 µM 88% | [10]; at 33.0 µM 94% | [10]; at 100.0 µM 91% | [11]; at 11.0 µM 90% | [11]; at 33.0 µM 95% | [11]; at 100.0 µM 91% | [12]; [16] 97% | [13]; at 11.0 µM 88% | [13]; at 33.0 µM 94% | [13]; at 100.0 µM 89%

O=C(CSS(=O)(=O)O)c1ccccc1
inactive: [1]; at 1.2 µM 0% | [1]; at 3.7 µM 5% | [1]; at 11.0 µM 2% | [1]; at 33.0 µM 5% | [1]; at 100.0 µM 12% | [2]; at 1.2 µM -4% | [2]; at 3.7 µM -9% | [2]; at 11.0 µM 11% | [2]; at 33.0 µM 67% | [3]; at 1.2 µM -1% | [3]; at 3.7 µM -1% | [3]; [15] 6% | [3]; at 11.0 µM 2% | [3]; at 33.0 µM 2% | [3]; [16] 54% | [3]; at 50.0 µM 10.8% | [3]; at 100.0 µM 16% | [4]; at 1.2 µM -4% | [4]; at 3.7 µM -5% | [4]; [15] -15% | [4]; at 11.0 µM 0% | [4]; at 33.0 µM 9% | [4]; [16] -6% | [4]; at 50.0 µM 19.9% | [4]; at 100.0 µM 24% | [5]; at 1.2 µM 2% | [5]; at 3.7 µM 3% | [5]; at 11.0 µM 5% | [5]; at 33.0 µM 9%
active: [2]; at 100.0 µM 91%
